Source: PubChem
Rows were chosen to be rich in hits. Some 4.3% of all compounds tested hit in one or more screens of this group.
CF NFkB inh: inhibitors of PAF-induced NF-kB signaling, primary screen, cell-based, GFP fluorescence, uHTS; KKLEB NF-kB-GFP reporter, GFP fluorescence overnight; inhibition, % at 5 µM; hit rate 0.86% among 360,000;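 active means at least 50% inhibition at 5 µM, scaled per plate between neutral and stimulator controls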;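 further: PAF is a Pseudomonas aeruginosa culture filtrate used as stimulus; plate controls were PAF-stimulated DMSO wells for no effect and unstimulated DMSO wells for full effect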
KKLEB cytotox: cytotoxicity in KKLEB CF airway cells, primary screen, cytotoxicity control for CF NF-kB inhibitor project, cell-based, uHTS, fluorescence assay plates; activity change (cytotoxicity), % at 5 µM; KKLEB CF airway cells viability, ATPlite luminescence, overnight; hits give low values; cells stimulated with P. aeruginosa culture filtrate; hit rate 0.36% among 360,000;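 active means corrected activity change at or below -50% at 5 µM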
CHOP inh: inhibitors of CHOP promoter induction, primary screen, cell-based, unfolded protein response, luciferase reporter | CHO-K1 CHOP-promoter luciferase, tunicamycin-induced, 15-18 h | inhibition, % at 10 µM | AID 2732, 2010 | hit rate 3.8% among 220,000;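 active means compounds that reduced the stress-induced luciferase reporter signal by more than about 70% of percent inhibition, limit read from the data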;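 further: 0% = tunicamycin plus vehicle and 100% = wells without tunicamycin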
Peg3 prom inh-1: Peg3 promoter-driven luciferase inhibitors, primary screen, cell-based, HeLa, luciferase luminescence; HeLa PEG-Prom luciferase reporter, overnight; inhibition, % at 20 µM; hit rate 1.7% among 360,000; AID 588405, 2011;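 active means inhibition of at least 50% at 20 µM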
HIF-2a inh: HIF-2a reporter inhibitors, primary screen, luminescence, 786-0 RCC cells. hit rate 0.72% among 360,000. 786-0 RCC cells HIF-2a reporter, luciferase luminescence, overnight. inhibition, % at 18.8 µM;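 active means inhibition of the luminescence signal of 40% or more relative to plate controls, in a single-dose primary screen at 18.75 µM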
MITF TRPM1 inh: inhibitors of MITF-dependent TRPM1 promoter reporter, primary screen, cell-based, SK-MEL-5, single point, luciferase. SK-MEL-5 TRPM1 promoter luciferase, 24 h. inhibition, % at 12.5 µM. hit rate 0.83% among 330,000. AID 488899, 2010;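 active means mean inhibition across replicates of 60% or more, whatever share of single replicates reaches that level; inconclusive means some that reach 60%, reason not given; inactive means mean inhibition across replicates below 60%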
Peg3 prom inh-2: Peg3 promoter reporter inhibitors, retest, confirmation, cell-based, HeLa, luciferase reporter, single concentration; shares compounds with Peg3 prom inh-1; HeLa PEG-Prom luciferase reporter, luminescence, overnight; inhibition, % at 20 µM; hit rate 84% among 1,300;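 active means at 20 µM dose, 40% or more inhibition averaged across four replicates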
CF NFkB inh conf: inhibitors of PAF-induced NF-kB signaling, retest, confirmation, cell-based, GFP fluorescence, single concentration. hit rate 64% among 1,300. inhibition, % at 5 µM. shares compounds with CF NFkB inh. KKLEB CF airway cells, overnight; in the data active means inhibition above about 40%;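 further: stimulus PAF is a Pseudomonas aeruginosa filtrate and not platelet activating factor; plate controls were DMSO wells with stimulus for no effect and unstimulated DMSO wells for full effect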
Mdm2-MdmX confirm: retested Mdm2-MdmX interaction blockers, confirmation, cell-based, luminescence, single concentration, set 2; shares compounds with HIF-2a inh; SaOS-2 split-luciferase Mdm2/MdmX complementation; inhibition, % at 8 µM; hit rate 99% among 740;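 active means mean inhibition of the luminescence signal across two replicates at or above 26 percent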
Target sequence (O15151 whole entry, looked up): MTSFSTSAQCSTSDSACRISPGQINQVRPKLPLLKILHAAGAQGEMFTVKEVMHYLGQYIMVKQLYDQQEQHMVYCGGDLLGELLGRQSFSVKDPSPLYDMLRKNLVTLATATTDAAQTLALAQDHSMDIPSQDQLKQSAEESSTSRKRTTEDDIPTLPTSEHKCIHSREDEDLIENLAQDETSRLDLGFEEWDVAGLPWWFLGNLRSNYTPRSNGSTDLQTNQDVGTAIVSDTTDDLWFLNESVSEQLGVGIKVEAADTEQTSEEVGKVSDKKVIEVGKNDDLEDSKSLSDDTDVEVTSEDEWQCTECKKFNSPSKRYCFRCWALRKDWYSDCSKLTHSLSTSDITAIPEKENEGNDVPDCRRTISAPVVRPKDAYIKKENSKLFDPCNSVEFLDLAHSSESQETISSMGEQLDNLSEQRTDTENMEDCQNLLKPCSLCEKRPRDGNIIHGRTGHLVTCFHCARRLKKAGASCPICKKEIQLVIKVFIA
Target sequence (Q00987 whole entry, looked up): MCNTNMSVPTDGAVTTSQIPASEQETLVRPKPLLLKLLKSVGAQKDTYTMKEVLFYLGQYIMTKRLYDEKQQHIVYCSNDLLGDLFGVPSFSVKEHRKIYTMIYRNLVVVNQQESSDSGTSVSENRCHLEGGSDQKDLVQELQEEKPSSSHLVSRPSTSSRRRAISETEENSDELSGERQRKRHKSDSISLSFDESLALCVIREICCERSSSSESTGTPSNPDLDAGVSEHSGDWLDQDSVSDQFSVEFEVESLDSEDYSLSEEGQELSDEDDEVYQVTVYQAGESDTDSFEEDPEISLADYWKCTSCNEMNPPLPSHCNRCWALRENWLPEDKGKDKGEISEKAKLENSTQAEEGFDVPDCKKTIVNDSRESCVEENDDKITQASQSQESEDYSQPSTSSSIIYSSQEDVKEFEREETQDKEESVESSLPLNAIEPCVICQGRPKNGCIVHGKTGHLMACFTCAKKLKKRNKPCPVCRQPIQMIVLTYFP
HIF-2a inh conf: HIF-2a reporter inhibitor retest, confirmation, luminescence, 786-0 RCC cells; shares compounds with HIF-2a inh; hit rate 56% among 1,800; inhibition, % at 18.8 µM; HIF-2a luciferase reporter luminescence, overnight;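 active means mean inhibition across four replicates of at least 40 percent at the single tested concentration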
HIF-1a cs: HIF-1a luciferase reporter signal reduction – MiaPaCa-2 cells, single concentration, counter-screen for HIF-2a inhibitor project, confirmation. inhibition, % at 18.8 µM. MiaPaCa-2 HIF-1a luciferase reporter, desferoxamine, overnight. shares compounds with HIF-2a inh. hit rate 72% among 1,800;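 active means mean inhibition of the reporter signal across four replicates at the single tested dose of 50% or more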
An asterisk follows results filed as active; ? = inconclusive; / = not tested or not shown.

SMILES	CF NFkB inh	KKLEB cytotox	CHOP inh	Peg3 prom inh-1	HIF-2a inh	MITF TRPM1 inh	Peg3 prom inh-2	HIF-2a inh conf	HIF-1a cs	others
Cc1ccc(NC(=O)COC(=O)c2cccc3c2C(=O)c2ccccc2C3=O)c(C)c1	-56	3	25	32	-20	30	/	/	/
COc1ccc(C(=O)Nc2nc3ccccc3s2)c(OC)c1	0	-88*	/	107*	92*	84*	99*	/	/	Mdm2-MdmX confirm=97*
Cc1nc2cc(-c3ccccc3)sc2c(=O)n1N	-12	-6	74*	90*	75*	90*	79*	88*	77*
CN(C)S(=O)(=O)c1cccc(NC(=S)NNC(=O)c2cc3ccccc3cc2O)c1	-3	-38	/	-5	-24	15	/	/	/
Cc1cccc(-n2ncc3c(N(C)C4CCCCC4)ncnc32)c1	9	-54*	54	75*	66*	80*	82*	81*	101*
Cc1ccc(-c2nnc(SCC(=O)N/N=C/c3ccccc3C(=O)O)n2-c2ccccc2)cc1	/	/	-6	/	/	/	/	/	/
CC1CCN(C(=O)Cn2cnc3c2c(=O)n(C)c(=O)n3C)c2ccccc2S1 (stereo not given)	1	5	/	28	10	10	/	/	/
CCOc1ccc(Nc2ccc(N3C(=O)CCC3=O)cc2[N+](=O)[O-])cc1	0	7	46	1	7	4	/	/	/
COc1ccc(N(C(=O)CCl)C(C(=O)NC2CCCCC2)c2cccnc2)cc1 (stereo not given)	38	-42	-1	100*	31	87*	99*	/	/	Mdm2-MdmX confirm=103*
COC(=O)Cc1[nH]n(-c2nc3ccccc3s2)c(=O)c1C(C)=Nc1ccc(Cl)cc1	11	-15	83*	94*	85*	80*	94*	93*	102*
CCOc1ccc(CCNC(=O)CCc2nnc3ccc(N4CCCCC4)nn23)cc1OCC	4	-9	/	3	17	/	/	/	/
Cn1c(=O)[nH]c(=O)c2c1nc(N1CCCCCC1)n2CCOc1ccccc1	6	-6	15	4	20	-7	/	/	/
CCN1CCN(Cc2ccc(C(=O)Nc3ccc(C)c(NCc4cnc(NC(=O)OC)cn4)c3)cc2C(F)(F)F)CC1	14	1	/	2	-24	8	/	/	/
O=C(OCc1ccccc1)N1CCC2CC1c1cc(/C=C/CCCSc3ncccn3)ccc12 (stereo not given)	-12	16	/	-133	-208	/	/	/	/
CN(C)c1c([N+](=O)[O-])cc(N2C(=O)C=CC2=O)cc1[N+](=O)[O-]	-13	10	/	104*	94*	63*	96*	57*	3
Nc1ccc2c(c1)OC1(CCCC1)O2	14	11	28	77*	52*	62*	56*	19	79*	Mdm2-MdmX confirm=31*
CC1CCCC(C)N1C(=O)COC(=O)c1cncc(Br)c1 (stereo not given)	-23	1	/	-4	7	-2	/	/	/
CC(C)(C)C(=O)/C=c1\[nH]c(=O)/c(=C\c2ccccc2F)s1	8	2	60	1	-18	-8	/	/	/
CN(C)CCCN(C(=O)c1ccc(S(=O)(=O)N2CCc3ccccc3C2)cc1)c1nc2ccc(F)cc2s1	-20	-38	/	104*	73*	73*	92*	15	103*
COCCn1c(C)cc(C(=O)CSc2nnc3ccccn23)c1C	7	-7	41	64*	44*	59	54*	76*	49
O=[N+]([O-])c1cc(/C=N/NC(=S)Nc2ccccc2Cl)ccc1Cl	-24	7	-93	96*	70*	?	17	11	104*
COc1ccc2c(c1OC)CN(C)CCc1cc3c(cc1C(O)C2)OCO3 (stereo not given)	3	-3	24	-3	7	-1	/	/	/
Cc1ccc2nc(NC(=O)c3ccccn3)sc2c1	-5	-67*	97*	106*	80*	94*	96*	89*	80*	Mdm2-MdmX confirm=102*
COc1cc(SC)ccc1C(=O)NCCOc1ccc(Cl)cc1	-2	3	27	-20	-26	-15	/	/	/
C/C(=N/NC(=O)c1cc(C2CC2)[nH]n1)c1cccs1	14	-12	50	63*	49*	50	47*	67*	16
SMILES	CF NFkB inh	KKLEB cytotox	CHOP inh	Peg3 prom inh-1	HIF-2a inh	MITF TRPM1 inh	Peg3 prom inh-2	HIF-2a inh conf	HIF-1a cs	others
CC(C)c1ccc(/C=N/Nc2ccc(C(=O)O)cc2)cc1	15	1	84*	85*	81*	69*	67*	79*	40
C=C1CC2(OC1=O)c1ccccc1CCc1ccccc12	89*	-85*	/	97*	90*	108*	97*	98*	107*
O=C(NC1CCCC1)c1cc2nc(-c3ccccc3)cc(-c3ccccc3)n2n1	27	-16	0	27	15	9	/	/	/
CC1=CC2C(C(O)CC3(C)C2CC(C)C32OCOC23COCO3)C2(C)C/C(=C\O)C(=O)C=C12 (stereo not given)	96*	-95*	/	101*	95*	80*	97*	53*	108*
O=C(O)C1=C(C(=O)O)C2C=CC1C2	-13	-9	/	-24	4	0	/	/	/
COc1ccc(CNCc2cc(Cl)ccc2O)cc1	-11	-3	/	-54	-12	-9	/	/	/
N#CC(C#N)=C1C=CC=CN1/C(=C\c1ccco1)C(=O)c1ccc(Br)cc1	79*	-46	109*	111*	92*	85*	98*	98*	105*	CF NFkB inh conf=24
